Experiment [1] can be described thus: E. coli DRC41 culture turbidity changes, primary screen, E. coli filamentation inducer project, strain DRC41, OD650, 48 h (AID 1152).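 Further: E. coli MC1000 strain DRC41 lacking acrAB efflux pump and sulA.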 Particulars: E. coli DRC41 (acrAB sulA), higher = more signal, called active from +8 up or from −8 down.
The nature of experiment [2]: small-molecule binders of probe aLefty1, primary screen, biochemical, small-molecule microarray, 635/667 nm fluorescence (AID 1153).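 Further: score merges spot fluorescence with signal-to-noise ratio from the scanned slide images.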 Particulars: higher = more signal.
Experiment [3] can be described thus: PSAC antagonists in infected red cells, primary screen, cell-based, P. falciparum Indochina, OD700, 1 h (AID 1154). Particulars: P. falciparum Indochina infected RBC osmotic lysis, higher = more signal, called active from +8 up or from −8 down.
The nature of experiment [4]: PSAC antagonists in infected red cells, primary screen, cell-based, P. falciparum Indochina, OD700, 2 h (AID 1155).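 Further: lysis reports solute entry through the parasite surface anion channel PSAC; channel blockers reduce lysis of infected cells.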 To be noted: P. falciparum Indochina infected erythrocytes, osmotic lysis OD700; higher = more signal, called active from +8 up or from −8 down.
Experiment [5] can be described thus: osmotic lysis modulators in infected erythrocytes, primary screen, PSAC antagonist project, cell-based, P. falciparum Indochina, OD700, 3 h (AID 1156). Particulars: higher = more signal, called active from +8 up or from −8 down.
Experiment [6] can be described thus: PSAC antagonists in infected red cells, primary screen, cell-based, P. falciparum Indochina, OD700, 18 h (AID 1157). Particulars: P. falciparum Indochina infected erythrocytes, osmotic lysis OD700, 18 h; higher = more signal, called active from +8 up or from −8 down.
The nature of experiment [7]: modulators of S6 phosphorylation in cells, primary screen, cell-based, A549, cytoblot, luminescence, serum-stimulated (AID 1158).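 Further: serum-stimulated A549 lung adenocarcinoma cells; signal is phosphorylated S6 detected by cytoblot immunostaining with HRP secondary.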 Particulars: A549 phospho-S6 cytoblot, 5 h, higher = more signal.
Experiment [8] concerns the target NADPH oxidase 2 (Homo sapiens) (UniProt P04839). As to the kind of experiment: NOX2-dependent H2O2 signal modulators, primary screen, NOX inhibitor project, cell-based, HEK293-NOX2, PMA-stimulated, Amplex Red fluorescence (AID 1159). Further: test concentration not given here. Particulars: 45 min, higher = more signal, called active from +8 up or from −8 down.
The target in experiment [9] is NADPH oxidase 4 (Homo sapiens) (UniProt Q9NPH5). Description: NOX4-dependent H2O2 signal modulators, primary screen, NOX inhibitor project, cell-based, HEK293-NOX4, tetracycline-induced, Amplex Red fluorescence (AID 1160). To be noted: 45 min, higher = more signal, called active from +8 up or from −8 down.
For experiment [10], the target named is NADPH oxidase 5 (Homo sapiens) (UniProt Q96PH1). As to the kind of experiment: NOX5-dependent H2O2 signal modulators, primary screen, NOX inhibitor project, cell-based, HEK293-NOX5, Amplex Red fluorescence (AID 1161). Particulars: HEK293-NOX5, ionomycin, 45 min, higher = more signal.
Experiment [11] in a line: A549 cell viability effects, profiling panel, calcein-AM fluorescence, 48 h, basal (AID 1162). Further: test concentration not given here. Particulars: higher = more signal.
A short description of experiment [12]: adipocyte viability effects, profiling panel, cell-based, 3T3-L1 adipocytes, calcein-AM fluorescence, 48 h, basal (AID 1163). Further: test concentration not given here. Particulars: 3T3-L1 adipocytes viability, higher = more signal.
Experiment [13] is described as follows: HepG2 cell viability effects, profiling panel, calcein-AM fluorescence, 48 h, basal (AID 1164). Further: test concentration not given here. To be noted: higher = more signal.
Experiment [14] in a line: MM1S cell viability effects, profiling panel, calcein-AM fluorescence, 48 h, basal (AID 1165).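 Further: viability of MM1S multiple myeloma cells under basal unstimulated conditions; test concentration not given here.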 Particulars: higher = more signal.
Experiment [15] can be described thus: basal RPMI8226 viability, no added stimulus, profiling panel, cell-based, calcein-AM fluorescence, 48 h, PK04 Diversity Set (AID 1166).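 Further: cells grown under basal conditions without added stimulus; test concentration not given here.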 Particulars: RPMI8226 myeloma viability, higher = more signal.
Experiment [16] is described as follows: basal HepG2 mitochondrial membrane potential changes, profiling panel, cell-based, JC-1 fluorescence, 24 h, 100 nL compound (AID 1167). Further: test concentration not given here. To be noted: higher = more signal.
Experiment [17] can be described thus: basal 3T3-L1 adipocyte mitochondrial potential changes, profiling panel, cell-based, JC-1 fluorescence, 3T3-L1 adipocytes, 24 h, 100 nL compound (AID 1168). Further: test concentration not given here. To be noted: JC-1 mitochondrial fluorescence, higher = more signal, called active from +8 up or from −8 down.
Experiment [18] is described as follows: basal RPMI8226 mitochondrial membrane potential changes, profiling panel, cell-based, JC-1 fluorescence, 24 h, 100 nL compound (AID 1169). Further: test concentration not given here. Particulars: RPMI8226 myeloma, JC-1 mitochondrial potential fluorescence, higher = more signal.
A short description of experiment [19]: basal MM1S mitochondrial membrane potential changes, profiling panel, cell-based, JC-1 fluorescence, 24 h, 100 nL compound (AID 1170). Further: test concentration not given here. To be noted: higher = more signal.
Experiment [20] in a line: A549 lung cancer cell viability effects, profiling panel, resazurin fluorescence, 24 h, PK04 Diversity Set (AID 1171). Further: test concentration not given here. To be noted: higher = more signal, called active from +8 up or from −8 down. On the technique in general: The colour change of resazurin is a common sign of viable cells or microbes.

Each structure is given as a SMILES string. Active and inactive are the calls of the source.

Chain of NADPH oxidase 2 (Homo sapiens) (P04839 whole entry, looked up): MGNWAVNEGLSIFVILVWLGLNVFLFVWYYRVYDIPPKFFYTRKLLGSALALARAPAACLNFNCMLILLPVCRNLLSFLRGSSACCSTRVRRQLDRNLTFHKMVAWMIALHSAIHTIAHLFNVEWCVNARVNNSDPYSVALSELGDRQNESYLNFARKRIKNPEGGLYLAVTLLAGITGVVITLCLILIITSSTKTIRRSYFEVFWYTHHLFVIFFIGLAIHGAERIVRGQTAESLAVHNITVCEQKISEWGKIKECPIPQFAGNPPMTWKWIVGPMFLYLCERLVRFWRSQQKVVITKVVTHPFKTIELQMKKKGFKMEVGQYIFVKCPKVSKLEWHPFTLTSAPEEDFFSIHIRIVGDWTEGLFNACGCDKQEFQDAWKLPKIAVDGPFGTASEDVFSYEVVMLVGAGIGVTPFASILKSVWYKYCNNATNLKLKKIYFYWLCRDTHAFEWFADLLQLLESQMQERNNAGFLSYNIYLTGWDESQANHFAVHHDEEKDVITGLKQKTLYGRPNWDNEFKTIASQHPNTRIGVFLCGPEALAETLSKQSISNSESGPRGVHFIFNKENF
Chain of NADPH oxidase 4 (Homo sapiens) (Q9NPH5 whole entry, looked up): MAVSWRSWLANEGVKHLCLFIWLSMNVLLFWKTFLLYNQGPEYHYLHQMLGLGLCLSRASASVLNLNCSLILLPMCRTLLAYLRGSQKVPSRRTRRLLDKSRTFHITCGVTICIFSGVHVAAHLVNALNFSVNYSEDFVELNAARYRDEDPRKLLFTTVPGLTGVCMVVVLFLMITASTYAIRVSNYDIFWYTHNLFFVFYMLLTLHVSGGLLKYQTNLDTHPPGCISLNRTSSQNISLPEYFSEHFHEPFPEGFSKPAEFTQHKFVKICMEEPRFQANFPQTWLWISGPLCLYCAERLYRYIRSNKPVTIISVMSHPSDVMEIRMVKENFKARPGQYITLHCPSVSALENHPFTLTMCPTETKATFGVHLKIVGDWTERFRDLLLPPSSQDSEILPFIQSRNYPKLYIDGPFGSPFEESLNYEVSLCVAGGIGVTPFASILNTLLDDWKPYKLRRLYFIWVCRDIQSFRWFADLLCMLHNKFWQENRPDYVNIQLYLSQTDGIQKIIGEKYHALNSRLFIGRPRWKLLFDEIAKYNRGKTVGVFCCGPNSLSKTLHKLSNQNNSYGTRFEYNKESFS
Chain of NADPH oxidase 5 (Homo sapiens) (Q96PH1 whole entry, looked up): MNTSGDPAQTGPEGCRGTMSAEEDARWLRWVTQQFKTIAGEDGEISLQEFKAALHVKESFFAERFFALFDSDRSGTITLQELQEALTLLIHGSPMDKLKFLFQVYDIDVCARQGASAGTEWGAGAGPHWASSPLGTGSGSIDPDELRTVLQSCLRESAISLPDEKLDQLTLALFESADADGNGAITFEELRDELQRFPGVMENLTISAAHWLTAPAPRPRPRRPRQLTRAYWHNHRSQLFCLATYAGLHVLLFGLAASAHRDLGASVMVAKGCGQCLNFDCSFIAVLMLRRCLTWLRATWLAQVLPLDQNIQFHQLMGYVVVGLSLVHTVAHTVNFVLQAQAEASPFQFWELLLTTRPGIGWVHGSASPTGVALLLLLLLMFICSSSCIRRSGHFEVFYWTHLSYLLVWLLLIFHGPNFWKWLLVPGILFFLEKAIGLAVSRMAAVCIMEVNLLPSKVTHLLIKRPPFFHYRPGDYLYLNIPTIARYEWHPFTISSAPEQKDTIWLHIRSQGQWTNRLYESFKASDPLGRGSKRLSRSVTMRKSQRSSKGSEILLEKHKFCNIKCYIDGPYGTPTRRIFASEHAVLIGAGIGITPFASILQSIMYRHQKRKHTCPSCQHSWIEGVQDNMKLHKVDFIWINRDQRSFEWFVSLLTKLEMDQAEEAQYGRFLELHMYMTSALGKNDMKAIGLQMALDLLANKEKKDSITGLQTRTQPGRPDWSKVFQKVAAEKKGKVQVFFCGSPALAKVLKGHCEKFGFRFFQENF

For `COCCOC(=O)N1C(=O)[C@@]2(c3ccccc31)[C@H](c1ccc(O)cc1)N1[C@H](c3ccccc3)[C@H](c3ccccc3)OC(=O)[C@H]1[C@@H]2C(=O)NC[C@H](O)c1ccccc1`, the z-score is 0.0221 (inactive) in experiment [1]; 1.06 (inactive) in [3]; 0.664 (inactive) in [4]; 0.515 (inactive) in experiment [5]; 0.563 (inactive) in experiment [6]; 0.104 in experiment [7]. The z-score was 0.873 (inactive) in experiment [8]; 0.0245 (inactive) in experiment [9]; 0.604 in experiment [10]; 0.205 in experiment [11]; 1.15 in experiment [12]; 0.311 in [13]. The z-score in experiment [14] is -0.534; in [15], -1.99; in [16], -1.02; in experiment [17] it was -0.184 (inactive); in [18], 0.266; in [19] it was -0.142. In experiment [20], the z-score is -1.1 (inactive). The same molecule returned a composite z-score in [2] of 0.132.

As for `O=C1c2ccccc2[C@@]2(Cc3ccccc3N(CCN3CCOCC3)C2=O)[C@H](c2ccc(CO)cc2)N1Cc1ccccc1`, the z-score is 1.04 (inactive) in experiment [1]; 0.884 (inactive) in experiment [3]; -0.273 (inactive) in [4]; -0.378 (inactive) in experiment [5]; 0.646 (inactive) in experiment [6]; 0.215 in [7]. Also, the z-score in [8] is 0.0706 (inactive); in experiment [9], -0.582 (inactive); in experiment [10], -0.606; in experiment [11], 0.668; in [12], -0.238; in experiment [13], 0.402. Further, the z-score in experiment [14] is 0.0855; in [15], 0.66; in experiment [16], 0.761; in experiment [17], 0.734 (inactive); in experiment [18] it was -0.605; in experiment [19] it was -0.253. In addition, the z-score in experiment [20] was -0.273 (inactive). The composite z-score in [2] was -0.0479.

Regarding `COC(=O)[C@@]1(Cc2ccc(OC)cc2)[C@H]2c3cc(C(=O)N4CCCC4)n(Cc4ccc(OC)c(OC)c4)c3C[C@H]2CN1C(=O)c1ccccc1`, the z-score was -1.08 (inactive) in experiment [1]; 4.08 (inactive) in experiment [3]; 0.81 (inactive) in experiment [4]; 1.92 (inactive) in experiment [5]; 0.91 (inactive) in [6]; 0.0413 in experiment [7]. The z-score in [8] was 0.555 (inactive); in [9] it was 0.235 (inactive); in experiment [10], -3.23; in experiment [11], -0.25; in [12], 0.525; in experiment [13], -1.05. Further, the z-score in [14] is -0.128; in [15], -0.808; in experiment [16], 4; in experiment [17], 0.0331 (inactive); in experiment [18], -0.16; in experiment [19] it was -0.602. Further, the z-score in experiment [20] is 1.21 (inactive). Further, the composite z-score in experiment [2] came to 1.61.

For the molecule `CN1C(=O)C2C=CC(C(O)c3ccccc3)N(Nc3ccccc3)C2C1=O` (stereo not given), the z-score in experiment [1] is -1.78 (inactive); in [3] it was 0.0961 (inactive); in [4], 1.31 (inactive); in [5], 0.595 (inactive); in experiment [6], 0.974 (inactive); in experiment [7], -1.1. Also, the z-score in [8] was -1.67 (inactive); in [9], -3.82 (inactive); in experiment [10], -3.23; in [11], -1.3; in experiment [12], -0.559; in [13], -0.761. The z-score in [14] was -1.4; in experiment [15], 0.362; in experiment [16] it was -1.69; in experiment [17], -0.441 (inactive); in experiment [18], 0.636; in experiment [19], -0.207. In addition, the z-score in experiment [20] is -1.26 (inactive). This molecule also showed a composite z-score in experiment [2] of 0.242.

Turning to `COC(=O)[C@@]1(Cc2ccc(F)cc2)[C@H]2c3cc(C(=O)N(C)C)n(Cc4ccc(S(C)(=O)=O)cc4)c3C[C@H]2CN1C(=O)c1ccccc1`, the z-score was -0.367 (inactive) in [1]; 1.32 (inactive) in [3]; 0.495 (inactive) in experiment [4]; 1.01 (inactive) in experiment [5]; 0.739 (inactive) in experiment [6]; -0.594 in experiment [7]. The z-score was 0.713 (inactive) in experiment [8]; 0.668 (inactive) in experiment [9]; 0.274 in experiment [10]; -0.379 in experiment [11]; -0.631 in experiment [12]; 0.137 in experiment [13]. For the same molecule, the z-score is 0.373 in experiment [14]; -0.198 in [15]; 3.32 in [16]; -0.224 (inactive) in experiment [17]; 0.059 in [18]; 0.125 in experiment [19]. For the same molecule, the z-score in experiment [20] is -0.46 (inactive). In [2], this molecule returned a composite z-score of 0.277.

As for `CN1C(=O)C2C=CC(C(O)Cc3ccccc3)N(Nc3ccccc3)C2C1=O` (stereo not given), the z-score was -1.55 (inactive) in [1]; 1.15 (inactive) in experiment [3]; 0.872 (inactive) in [4]; 0.215 (inactive) in experiment [5]; 0.9 (inactive) in [6]; -0.709 in experiment [7]. Besides, the z-score is -1.57 (inactive) in experiment [8]; -4.77 (inactive) in experiment [9]; -3.59 in [10]; 0.368 in experiment [11]; -1.33 in [12]; 0.0486 in experiment [13]. In addition, the z-score in [14] is -1.48; in experiment [15] it was -0.618; in experiment [16], -1.32; in [17], -1.06 (inactive); in [18], 0.0363; in experiment [19], 0.155. In addition, the z-score in experiment [20] is -0.528 (inactive). Moreover, in [2], the composite z-score is -0.0501.

As to `CCCCC(=C=CC[C@@H](O)c1ccccc1OCCO)CCO`, the z-score in experiment [1] was 0.086 (inactive); in experiment [3], 9.77 (active); in experiment [4], 0.899 (inactive); in experiment [5], 0.631 (inactive); in experiment [6], 0.576 (inactive); in experiment [7] it was 0.289. Besides, the z-score in experiment [8] was -0.0172 (inactive); in [9] it was -0.742 (inactive); in experiment [10] it was -1.71; in [11] it was 0.499; in experiment [12] it was 0.337; in [13] it was 0.595. Also, the z-score in experiment [14] was -0.0292; in [15], 0.181; in experiment [16], 0.251; in experiment [17], -0.321 (inactive); in experiment [18] it was 0.11; in experiment [19], 0.502. In experiment [20], the z-score is 0.245 (inactive). Also, the composite z-score in [2] amounted to 0.0752.

Values taken from PubChem BioAssay.
